# Laboratory results taken from PubChem BioAssay (Tox21).
# Results filed as inconclusive are left out. A call without a number means that no potency is given here. Unmarked numbers belong to inactive results. Calls of active or inactive are those of the source. Unless noted, calls come from the whole dose curve.
# Tests used:
# [1] = qHTS assay to identify small molecule antagonists of the vitamin D receptor (VDR) signaling pathway - cell viability counter screen (AID 743225; active = well fitted curve in the direction sought with a large enough effect in the repeat runs; an effect the other way counts as inactive or inconclusive; note: nearly all actives have a fitted effect of over 50% in size)
# Procedure, shortened: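 Cytotoxicity counter screen read by CellTiter-Glo luminescence (30 min, room temperature) in the same wells as the VDR-bla antagonist readout. HEK 293T VDR-UAS-bla cells had 16 h at 37C with compound and 3 nM (final) 1-alpha,25-dihydroxyvitamin D3, then 2 h with FRET substrate.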
# [2] = qHTS assay to identify small molecule agonists of the NFkB signaling pathway (AID 1159509; active = well fitted curve in the direction sought with a large enough effect in the signal ratio in the repeat runs, not every such curve was filed as active; the % refers to the signal ratio; note: series mostly up to about 61 µM)
# Procedure, shortened: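 NFkB-bla ME-180 cells with a beta-lactamase reporter under an NF-kB response element were plated overnight, treated with compounds in DMSO for 5 hr at 37 C, then loaded with FRET substrate for 1.5 hr at room temperature.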
# [3] = qHTS assay to identify small molecule agonists of the NFkB signaling pathway - cell viability counter screen (AID 1159515); note: nearly all actives have a fitted effect of over 55% in size; note: potency is the fitted concentration of half-maximal effect; for activity, negative = cytotoxic: series mostly up to about 61 µM
# Procedure, shortened: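 NFkB-bla ME-180 cells, 2,000/well, plated overnight at 37 C; compound added for 5 hr at 37 C. Viability read in the same wells as the bla reporter, by CellTiter-Glo luminescence after 30 min at room temperature.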
# [4] = qHTS assay to identify small molecule agonists of the endoplasmic reticulum stress response signaling pathway - cell viability counter screen (AID 1159517); note: nearly all actives have a fitted effect of over 50% in size; note: potency is the fitted concentration of half-maximal effect;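 for activity change, negative = cytotoxicity: HeLa cells carrying an ER stress response element beta-lactamase reporter; series mostly up to about 61 µM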
# Procedure, shortened: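 Counter-screen wells were identical to the reporter wells. Cells were plated at 1,500 per well and dosed for 5 hr, then read for luminescence 30 min after CellTiter-Glo addition.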
# [5] = qHTS assay to identify small molecule antagonists of the retinoid-related orphan receptor gamma (ROR-gamma) signaling pathway - cell viability counter screen (AID 1159520; active = well fitted curve in the direction sought with a large enough effect in the repeat runs; an effect the other way counts as inactive or inconclusive; note: nearly all actives have a fitted effect of over 50% in size; note: potency is the fitted concentration of half-maximal effect)
# Procedure, shortened: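 Tet-on ROR gamma CHO cells were given compounds for 2 hr, then doxycycline hyclate at 1 uM final, and incubated 16 hr at 37 C. Viability was measured as ATP content by CellTiter-Glo luminescence.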
# [6] = biological target: Nuclear receptor ROR-gamma (Homo sapiens) (UniProt P51449); assay: qHTS assay to identify small molecule antagonists of the retinoid-related orphan receptor gamma (ROR-gamma) signaling pathway (AID 1159521; active = well fitted curve in the direction sought with a large enough effect in the repeat runs; an effect the other way counts as inactive or inconclusive; note: top concentration of the series differs between compounds; nearly all actives have a fitted effect of over 50% in size)
# Procedure, shortened: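 Antagonist read-out: drop in luminescence (ONE-Glo) from an RORE-LUC reporter in CHO cells with doxycycline-inducible ROR-gamma; 2 hr compound pretreatment, 1 uM doxycycline, 16 hr incubation at 37 C.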
# [7] = qHTS assay to identify small molecule agonists of the AP-1 signaling pathway - cell viability counter screen (AID 1159525); note: nearly all actives have a fitted effect of over 55% in size
# Procedure, shortened: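 AP-1-bla ME-180 cells in Opti-MEM with 0.5% dialyzed FBS, compound exposure 5 h at 37 C in 15-point titration. Viability read in the same wells as ATP content by CellTiter-Glo luminescence, normalised to tetra-n-octylammonium bromide and DMSO controls.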
# [8] = qHTS assay to identify small molecule agonists of the AP-1 signaling pathway (AID 1159526)
# [9] = biological target: Retinoic acid receptor RXR-alpha (Homo sapiens) (UniProt P19793); assay: qHTS assay to identify small molecule agonists of the RXR signaling pathway (AID 1159527); note: nearly all actives have a fitted effect of over 35% in size
# Procedure, shortened: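 Agonist-mode beta-lactamase reporter assay: HEK 293T RXR-alpha-UAS-bla cells treated 16 hr at 37 C with compounds, 9-cis retinoic acid as positive control. LiveBLAzer FRET substrate, 405 nm excitation, 460/530 nm emission.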
# [10] = qHTS assay to identify small molecule agonists of the endoplasmic reticulum stress response signaling pathway (AID 1159516; active = well fitted activation curve with a large enough effect in the signal ratio in the repeat runs, not every such curve was filed as active; the % refers to the signal ratio)
# Procedure, shortened: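 CellSensor ESRE-bla HeLa cells, 1,500 per well, plated overnight, then exposed to compounds for 5 hr at 37 C. Beta-lactamase reporter read with LiveBLAzer B/G FRET substrate after 2 hr at room temperature, 405 nm excitation, 460 and 530 nm emission.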
# Chain of Retinoic acid receptor RXR-alpha (Homo sapiens) (P19793 whole entry, looked up): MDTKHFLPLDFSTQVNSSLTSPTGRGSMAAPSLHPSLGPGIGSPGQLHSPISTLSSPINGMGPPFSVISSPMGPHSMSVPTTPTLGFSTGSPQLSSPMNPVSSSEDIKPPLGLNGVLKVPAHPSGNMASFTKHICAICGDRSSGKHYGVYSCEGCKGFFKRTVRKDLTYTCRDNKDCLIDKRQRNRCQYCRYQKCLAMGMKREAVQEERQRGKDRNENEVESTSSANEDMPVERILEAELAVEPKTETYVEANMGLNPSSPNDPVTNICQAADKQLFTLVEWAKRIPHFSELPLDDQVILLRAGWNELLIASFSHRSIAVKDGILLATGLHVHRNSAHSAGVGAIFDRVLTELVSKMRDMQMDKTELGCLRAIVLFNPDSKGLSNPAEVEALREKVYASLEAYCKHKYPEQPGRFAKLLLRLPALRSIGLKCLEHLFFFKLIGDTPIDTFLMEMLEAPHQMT
structure (smiles),measurement,setting,value
CC(C)(C)CCCCCCOC(=O)c1ccccc1C(=O)OCCCCCCC(C)(C)C,Potency,[1],inactive
same,outcome,[2],inactive
same,Potency,[3],inactive
same,Potency,[4],inactive
same,Potency,[5],inactive
same,Potency,[6],inactive
same,Potency,[7],inactive
same,outcome,[8],inactive
CCCCCc1ccco1,outcome,[2],inactive
same,Potency,[3],inactive
same,Potency,[4],inactive
same,Potency,[5],inactive
same,Potency,[6],inactive
same,outcome,[8],inactive
COc1ccc(-n2nc(C(F)F)cc2-c2ccc(S(C)=O)cc2)cc1 (stereo unspecified),Potency,[1],inactive
same,outcome,[2],inactive
same,Potency,[3],inactive
same,Potency,[4],inactive
same,Potency,[5],inactive
same,Potency,[6],inactive
same,Potency,[7],inactive
same,outcome,[8],inactive
CC12CC3CC(C)(C1)CC(N)(C3)C2,Potency,[1],inactive
same,outcome,[2],inactive
same,Potency,[3],inactive
same,Potency,[4],inactive
same,Potency,[5],inactive
same,Potency,[6],inactive
same,outcome,[8],inactive
same,Potency,[9],inactive
COC(=O)CC(C(C)=O)C(=O)OC (stereo unspecified),Potency,[1],inactive
same,outcome,[2],inactive
same,Potency,[3],inactive
same,Potency,[4],inactive
same,Potency,[5],inactive
same,Potency,[6],inactive
same,outcome,[8],inactive
same,Potency,[9],inactive
CCO[Si](C)(CCCOCC1CO1)OCC (stereo unspecified),Potency,[1],inactive
same,outcome,[2],inactive
same,Potency,[3],inactive
same,Potency,[4],inactive
same,Potency,[6],inactive
same,outcome,[8],inactive
same,Potency,[9],inactive
CCN(Cc1cccc(S(=O)(=O)O)c1)c1ccc(C(=C2C=CC(=[N+](CC)Cc3cccc(S(=O)(=O)O)c3)C=C2)c2ccccc2S(=O)(=O)[O-])cc1,Potency,[3],34.8 µM (active)
same,Potency,[10],inactive
same,Potency,[5],9.72 µM (active)
COc1ccc(C)cc1,Potency,[1],inactive
same,outcome,[2],inactive
same,Potency,[3],inactive
same,Potency,[4],inactive
same,Potency,[6],inactive
same,Potency,[7],inactive
same,outcome,[8],inactive
same,Potency,[9],inactive
CC1=CC[C@@H]2C[C@H]1C2(C)C,"viability change, negative = cytotoxic",[1],-2.02% [at 15.1 µM]
same,activation,[2],-0.527% [at 15.1 µM]
same,"activity, negative = cytotoxic",[3],15.3% [at 15.1 µM]
same,"activity change, negative = cytotoxicity",[4],30.1% [at 15.1 µM]
same,"activity change, negative = inhibition",[6],-7.14% [at 19 µM]
same,activation,[8],4.37% [at 15.8 µM]
CCCCCCCCCCCCCCCCCC(=O)OCC(CC)CCCC (stereo unspecified),Potency,[1],inactive
same,outcome,[2],inactive
same,Potency,[3],inactive
same,Potency,[4],inactive
same,Potency,[5],inactive
same,Potency,[6],inactive
same,outcome,[8],inactive
same,Potency,[9],inactive
COc1cc(OC)c2ccc(=O)oc2c1,Potency,[1],inactive
same,outcome,[2],inactive
same,Potency,[3],inactive
same,Potency,[4],inactive
same,Potency,[5],inactive
same,Potency,[6],inactive
same,Potency,[7],inactive
same,outcome,[8],inactive
CC(CO)(CO)C(=O)O,Potency,[1],inactive
same,outcome,[2],inactive
same,Potency,[3],inactive
same,Potency,[4],inactive
same,Potency,[6],inactive
same,Potency,[7],inactive
same,outcome,[8],inactive
same,Potency,[9],inactive
CCOCCC(=O)OCC,Potency,[1],inactive
same,outcome,[2],inactive
same,Potency,[3],inactive
same,Potency,[4],inactive
same,Potency,[5],inactive
same,Potency,[6],inactive
same,outcome,[8],inactive
same,Potency,[9],inactive
O=C(O)CCCc1c[nH]c2ccccc12,Potency,[1],inactive
same,outcome,[2],inactive
same,Potency,[3],inactive
same,Potency,[4],inactive
same,Potency,[6],inactive
same,Potency,[7],inactive
same,outcome,[8],inactive
CC(C(=O)O)c1ccc(C(=O)c2cccs2)cc1 (stereo unspecified),Potency,[1],inactive
same,outcome,[2],inactive
same,Potency,[3],inactive
same,Potency,[4],inactive
same,Potency,[6],inactive
same,Potency,[7],inactive
same,outcome,[8],inactive
same,Potency,[9],inactive
CCCCCCCC/C=C/C(=O)O,Potency,[1],inactive
same,outcome,[2],inactive
same,Potency,[3],inactive
same,Potency,[4],inactive
same,Potency,[5],inactive
same,Potency,[6],inactive
same,Potency,[7],inactive
same,outcome,[8],inactive
CCCCCCCCCCCCCC(=O)OCC(O)CO (stereo unspecified),outcome,[2],inactive
same,Potency,[3],inactive
same,Potency,[4],inactive
same,Potency,[6],inactive
same,Potency,[7],inactive
same,outcome,[8],inactive
CCCCCCOC(=O)CCCCC,outcome,[2],inactive
same,Potency,[3],inactive
same,Potency,[4],inactive
same,Potency,[6],inactive
same,Potency,[7],inactive
same,outcome,[8],inactive
same,Potency,[9],inactive
CC1CCC(C(C)CS)CC1S (stereo unspecified),Potency,[1],inactive
same,outcome,[2],inactive
same,Potency,[3],inactive
same,Potency,[4],19.5 µM (active)
same,Potency,[6],inactive
same,Potency,[7],inactive
same,outcome,[8],inactive
same,Potency,[9],inactive
O=NN(CCCl)C(=O)NCCCl,Potency,[1],inactive
same,Potency,[3],inactive
same,Potency,[10],inactive
same,Potency,[5],inactive
same,Potency,[6],inactive
same,Potency,[7],inactive
same,outcome,[8],inactive
CCCc1nc2c(C)cc(-c3nc4ccccc4n3C)cc2n1Cc1ccc(-c2ccccc2C(=O)O)cc1,Potency,[1],inactive
same,Potency,[3],inactive
same,Potency,[4],inactive
same,Potency,[5],inactive
same,Potency,[6],inactive
same,Potency,[7],inactive
same,outcome,[8],inactive
CC(O)Cn1cnc2c1c(=O)n(C)c(=O)n2C (stereo unspecified),Potency,[1],inactive
same,Potency,[3],inactive
same,Potency,[4],inactive
same,Potency,[5],inactive
same,Potency,[6],inactive
same,outcome,[8],inactive
same,Potency,[9],inactive
COC(C)(C)OC,Potency,[3],inactive
same,Potency,[10],inactive
same,Potency,[5],inactive
same,Potency,[6],inactive
same,outcome,[8],inactive
same,Potency,[9],inactive
CC(C)N(C)C,Potency,[3],inactive
same,Potency,[10],inactive
same,outcome,[8],inactive
same,Potency,[9],inactive
O=C1OC[C@H](Cc2cccc(O)c2)[C@H]1Cc1cccc(O)c1,Potency,[1],inactive
same,Potency,[3],inactive
same,Potency,[10],inactive
same,Potency,[5],inactive
same,Potency,[6],inactive
same,outcome,[8],inactive
same,Potency,[9],inactive
O=C(O)CN1C(=O)c2cccc3cccc(c23)C1=O,Potency,[1],inactive
same,Potency,[3],inactive
same,Potency,[4],inactive
same,Potency,[6],inactive
same,outcome,[8],inactive
same,Potency,[9],inactive
OCC(CO)n1cnc(-c2ccc(F)cc2)c1-c1ccnc(Oc2ccccc2)n1,Potency,[1],inactive
same,Potency,[3],inactive
same,Potency,[10],inactive
same,Potency,[5],inactive
same,Potency,[6],inactive
same,Potency,[7],inactive
same,outcome,[8],inactive
CCN(CC)C(=O)/C(C#N)=C/c1cc(O)c(O)c([N+](=O)[O-])c1,Potency,[1],inactive
same,Potency,[3],inactive
same,Potency,[10],inactive
same,Potency,[5],inactive
same,Potency,[7],inactive
same,outcome,[8],inactive
CCN(CC)CCOc1ccccc1C(=O)CCc1ccccc1,Potency,[1],inactive
same,Potency,[3],12 µM (active)
same,Potency,[10],inactive
same,Potency,[5],inactive
same,Potency,[6],inactive
CCOC(=O)c1c(N)sc2c1CCN(Cc1ccccc1)C2,Potency,[3],inactive
same,Potency,[4],inactive
same,Potency,[6],inactive
same,Potency,[7],inactive
same,outcome,[8],inactive
same,Potency,[9],inactive
